Results: PubChem BioAssay (NCATS)
Inconclusive results are not listed. A call without a number means that no potency is given here. Active and inactive are the calls of the source. Unless noted, calls follow the shape of the dose curve; as a rule, active = well fitted curve in the direction sought with a large enough effect in the repeat runs; inconclusive = weak or mixed curves; inactive = no such curve, though single readings can be large; an effect the other way counts as inactive or inconclusive.

Assays:
[1] = molecular target: Cytochrome P450 2D6 (Homo sapiens) (UniProt P10635); test: Cytochrome P450 family 2 subfamily D member 6 (CYP2D6) small molecule antagonists: luciferase biochemical (cell-free) qHTS assay (AID 1645840); details: P450-Glo CYP2D6 enzyme, luciferin luminescence, 1 h; series mostly up to 57.4 µM; also: nearly all actives have a fitted effect of over 55% in size; also: potency is read from the fitted curve at half-maximal effect
Cytochrome P450 2D6 (Homo sapiens), sequence (P10635 whole entry, looked up): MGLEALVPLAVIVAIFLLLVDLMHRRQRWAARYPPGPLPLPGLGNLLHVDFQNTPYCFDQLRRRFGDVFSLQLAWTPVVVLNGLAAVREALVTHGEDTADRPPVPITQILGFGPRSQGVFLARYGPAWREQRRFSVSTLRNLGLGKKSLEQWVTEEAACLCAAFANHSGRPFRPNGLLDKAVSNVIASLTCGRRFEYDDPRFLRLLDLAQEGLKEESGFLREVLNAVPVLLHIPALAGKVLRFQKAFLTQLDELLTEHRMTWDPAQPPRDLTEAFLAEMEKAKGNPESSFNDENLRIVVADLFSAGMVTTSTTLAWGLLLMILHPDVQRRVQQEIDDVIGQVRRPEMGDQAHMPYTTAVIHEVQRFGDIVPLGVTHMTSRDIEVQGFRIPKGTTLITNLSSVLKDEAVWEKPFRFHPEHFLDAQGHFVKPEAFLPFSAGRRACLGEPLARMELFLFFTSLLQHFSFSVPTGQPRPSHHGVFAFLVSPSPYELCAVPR
In short: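 P450-Glo luminescent screen: recombinant CYP2D6 enzyme–proluciferin substrate mix preincubated with compound 10 min at room temperature, then NADPH regeneration added for 1 h at room temperature. Detection reagent added for 20 min; luciferin light read as relative luminescence units.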

[2] = molecular target: Cytochrome P450 2C9 (Homo sapiens) (UniProt P11712); test: Cytochrome P450 family 2 subfamily C member 9 (CYP2C9) small molecule antagonists: luciferase biochemical (cell-free) qHTS assay (AID 1645842); details: P450-Glo CYP2C9 enzyme assay, luciferin luminescence; series mostly up to 57.4 µM; also: nearly all actives have a fitted effect of over 55% in size; also: potency is read from the fitted curve at half-maximal effect
Cytochrome P450 2C9 (Homo sapiens), sequence (P11712 whole entry, looked up): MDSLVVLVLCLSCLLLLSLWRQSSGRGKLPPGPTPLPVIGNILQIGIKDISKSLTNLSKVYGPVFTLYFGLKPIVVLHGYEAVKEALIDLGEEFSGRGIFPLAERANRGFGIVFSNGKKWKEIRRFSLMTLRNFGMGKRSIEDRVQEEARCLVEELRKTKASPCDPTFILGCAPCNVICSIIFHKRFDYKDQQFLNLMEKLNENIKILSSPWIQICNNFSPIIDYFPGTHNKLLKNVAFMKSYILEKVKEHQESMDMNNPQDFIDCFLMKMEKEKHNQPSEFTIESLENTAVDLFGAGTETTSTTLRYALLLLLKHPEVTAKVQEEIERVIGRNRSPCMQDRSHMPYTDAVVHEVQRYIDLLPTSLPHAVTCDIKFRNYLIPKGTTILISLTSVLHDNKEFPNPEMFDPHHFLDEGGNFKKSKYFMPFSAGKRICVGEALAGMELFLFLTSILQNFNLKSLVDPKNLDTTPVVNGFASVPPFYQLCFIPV
In short: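 Luminescence, after 20 min with luciferin detection reagent, reflected CYP2C9 turnover during a 1 h NADPH-driven reaction at 37C. Enzyme-substrate mix contained 0.4% bovine serum albumin and was preincubated with compound 10 min at room temperature.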

[3] = molecular target: Cytochrome P450 3A4 (Homo sapiens) (UniProt P08684); test: Cytochrome P450 family 3 subfamily A member 4 (CYP3A4) small molecule antagonists: luciferase qHTS assay (AID 1645841); details: P450-Glo CYP3A4 enzyme assay, luciferin luminescence; series mostly up to 57.4 µM; also: nearly all actives have a fitted effect of over 45% in size
Cytochrome P450 3A4 (Homo sapiens), sequence (P08684 whole entry, looked up): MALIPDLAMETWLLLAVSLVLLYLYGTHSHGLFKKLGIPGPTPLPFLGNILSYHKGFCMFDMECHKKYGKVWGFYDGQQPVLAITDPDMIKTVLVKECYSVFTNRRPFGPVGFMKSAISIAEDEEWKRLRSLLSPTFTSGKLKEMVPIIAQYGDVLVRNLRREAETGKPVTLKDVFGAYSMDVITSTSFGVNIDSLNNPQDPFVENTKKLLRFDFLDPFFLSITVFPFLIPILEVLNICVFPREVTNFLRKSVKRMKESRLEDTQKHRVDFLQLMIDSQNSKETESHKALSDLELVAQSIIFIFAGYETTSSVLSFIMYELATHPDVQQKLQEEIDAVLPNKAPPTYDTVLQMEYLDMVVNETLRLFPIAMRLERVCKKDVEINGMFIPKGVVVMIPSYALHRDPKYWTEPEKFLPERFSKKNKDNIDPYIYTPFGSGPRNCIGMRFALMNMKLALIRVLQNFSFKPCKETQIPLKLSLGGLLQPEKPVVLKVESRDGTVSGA
In short: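 P450-Glo CYP3A4 enzyme with proluciferin substrate was preincubated with DMSO-dissolved compounds for 10 min at room temperature. NADPH regeneration solution started a 1 h reaction. Detection reagent stopped it, and luminescence was read after 20 min.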

[4] = Primary qHTS for inhibitors of nuclear receptor binding SET domain protein 2 (NSD2) in an isogenic RCH-ACV NSD2 p.E1099K mutant (9B) (AID 1645876; active = well fitted curve in the direction sought with a large enough effect; an effect the other way counts as inactive or inconclusive; also: nearly all actives have a fitted effect of over 70% in size); details: RCH-ACV NSD2 E1099K (9B) viability, CellTiter-Glo, 72 h; series mostly up to 44.9 µM
[5] = Primary qHTS for inhibitors of nuclear receptor binding SET domain protein 2 (NSD2) in an RCH-ACV wild type WT cells (2C) (AID 1645877; active = well fitted curve in the direction sought with a large enough effect; an effect the other way counts as inactive or inconclusive; also: nearly all actives have a fitted effect of over 70% in size); details: RCH-ACV (leukaemia line) NSD2 WT (2C) viability, CellTiter-Glo, 72 h; series mostly up to 44.9 µM
[6] = molecular target: Rap guanine nucleotide exchange factor 3 (Homo sapiens) (UniProt O95398); test: Confirmatory qHTS for antagonist of cAMP-regulated guanine nucleotide exchange factor 3 (EPAC1) (AID 1645880; active = well fitted curve in the direction sought with a large enough effect; an effect the other way counts as inactive or inconclusive; also: nearly all actives have a fitted effect of over 55% in size); details: EPAC1 Rap1B-BODIPY-GDP exchange, fluorescence; series mostly up to 115 µM
Rap guanine nucleotide exchange factor 3 (Homo sapiens), sequence (O95398 whole entry, looked up): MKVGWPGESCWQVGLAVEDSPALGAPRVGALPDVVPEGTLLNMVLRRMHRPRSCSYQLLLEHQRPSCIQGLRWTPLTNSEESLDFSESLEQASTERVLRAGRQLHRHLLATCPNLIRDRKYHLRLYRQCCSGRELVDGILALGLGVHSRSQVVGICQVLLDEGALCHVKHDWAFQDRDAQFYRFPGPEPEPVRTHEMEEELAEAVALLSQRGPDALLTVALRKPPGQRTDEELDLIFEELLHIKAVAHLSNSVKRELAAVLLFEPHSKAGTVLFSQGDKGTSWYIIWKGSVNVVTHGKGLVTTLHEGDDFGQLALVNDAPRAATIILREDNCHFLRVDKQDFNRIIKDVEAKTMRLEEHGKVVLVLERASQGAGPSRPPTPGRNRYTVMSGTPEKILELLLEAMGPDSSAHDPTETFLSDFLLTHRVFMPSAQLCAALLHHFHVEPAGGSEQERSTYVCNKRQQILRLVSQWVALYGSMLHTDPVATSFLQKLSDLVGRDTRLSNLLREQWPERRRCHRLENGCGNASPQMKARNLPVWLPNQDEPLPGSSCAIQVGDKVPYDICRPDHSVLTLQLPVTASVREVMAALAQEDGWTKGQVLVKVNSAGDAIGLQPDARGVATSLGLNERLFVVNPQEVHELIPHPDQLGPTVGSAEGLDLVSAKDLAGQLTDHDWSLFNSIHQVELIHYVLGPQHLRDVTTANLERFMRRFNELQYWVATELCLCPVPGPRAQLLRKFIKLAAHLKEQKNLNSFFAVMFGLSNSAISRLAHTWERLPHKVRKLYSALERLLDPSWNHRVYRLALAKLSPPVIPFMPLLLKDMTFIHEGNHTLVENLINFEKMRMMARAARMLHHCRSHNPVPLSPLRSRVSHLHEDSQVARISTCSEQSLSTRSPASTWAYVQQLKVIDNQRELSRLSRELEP
In short: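 Nucleotide exchange uses 100 nM EPAC1, 250 nM RAP1B-BODIPY-GDP and 50 uM GDP, with compounds in a concentration-titration series. After 5 min at room temperature, fluorescence (480 nm ex/540 nm em) is read every 5 min for 30 min. Data are normalized to control ATA and DMSO.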

[7] = molecular target: Rap guanine nucleotide exchange factor 3 (Homo sapiens) (UniProt O95398); test: Confirmatory qHTS for agonist of cAMP-regulated guanine nucleotide exchange factor 3 (EPAC1) (AID 1645881; active = well fitted curve in the direction sought with a large enough effect; an effect the other way counts as inactive or inconclusive;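 also: EPAC1 catalysed release of BODIPY-GDP from Rap1B seen as fluorescence loss; nearly all actives have a fitted effect of over 75% in size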); details: EPAC1 Rap1B BODIPY-GDP exchange fluorescence, 100% = cAMP control response; series mostly up to 154 µM

For `CCN(CC)C(=O)c1cccnc1`, the Potency [1] was “inactive” and the Potency [2] was “inactive”.
With `Oc1cc(O)cc(O)c1` the Potency [1] was “inactive” and the Potency [2] was “inactive”.
For `CCN1C(=O)NC(c2ccccc2)C1=O` (stereo not given), the Potency [1] was “inactive”.
In the case of `Nc1nccs1`, the Potency [1] is reported as “inactive” and the Potency [2] is reported as “inactive”.
For `CCCc1ccc(C(=O)O)cc1`, the Potency [1] was “inactive” and the Potency [2] was “inactive”.
With `CCOC(C)OCC` the Potency [1] was “inactive” and the Potency [2] was “inactive”.
With `CCCCC(O)c1ccccc1` (stereo not given) the Potency [1] was “inactive”.
In the case of `CC(CCc1ccc(O)cc1)NCC(O)c1ccc(O)cc1` (stereo not given), the Potency [1] is reported as 6.74 µM (active) and the Potency [2] is reported as “inactive”.
In the case of `O=S(=O)(O)CC(S)CS` (stereo not given), the Potency [1] is reported as “inactive”.
With `CO[C@H]1O[C@@H]2O[C@@]3(C)CC[C@H]4[C@H](C)CC[C@@H]([C@H]1C)[C@@]24OO3` the Potency [1] was “inactive” and the Potency [2] was 39.8 µM (active).
For `C=CC1=C(C(=O)O)N2C(=O)[C@@H](NC(=O)/C(=N\O)c3csc(N)n3)[C@H]2SC1` (stereo in doubt), the Potency [1] was “inactive”, the outcome [3] was “inactive” and the Potency [2] was “inactive”.
With `CO/N=C(\C(=O)N[C@@H]1C(=O)N2C(C(=O)O)=C(C[N+]3(C)CCCC3)CS[C@H]12)c1csc(N)n1` the Potency [1] was “inactive” and the Potency [2] was “inactive”.
For `CC(=O)NCCCS(=O)(=O)O`, the Potency [1] was “inactive”, the Potency [2] was “inactive” and the Potency [4] was “inactive”. For the same compound, the Potency [5] was “inactive”.
For `O=C(NNCS(=O)(=O)O)c1ccncc1`, the outcome [6] was “inactive” and the outcome [7] was “inactive”.
For `Cc1cc(-c2ccc(N=Nc3c(S(=O)(=O)O)cc4cc(S(=O)(=O)O)cc(N)c4c3O)c(C)c2)ccc1N=Nc1c(S(=O)(=O)O)cc2cc(S(=O)(=O)O)cc(N)c2c1O`, the Potency [2] was 15.1 µM (active).
For `Cc1c(C)c2c(c(C)c1OC(=O)CCC(=O)O)CC[C@@](C)(CCC[C@H](C)CCC[C@H](C)CCCC(C)C)O2`, the Potency [2] was 21.3 µM (active).
In the case of `CN(C)CCOc1ccc(/C(=C(/CCCl)c2ccccc2)c2ccccc2)cc1`, the Potency [4] is reported as “inactive”.
With `S=C=Nc1ccc(N=C=S)cc1` the Potency [1] was “inactive” and the Potency [2] was “inactive”.
In the case of `N[C@@H](Cc1cc(I)c(Oc2ccc(O)c(I)c2)c(I)c1)C(=O)O`, the Potency [4] is reported as “inactive” and the Potency [5] is reported as “inactive”.
For `CC(C)=CCC/C(C)=C/CC/C(C)=C/CC/C(C)=C/CC1=C(C)C(=O)c2ccccc2C1=O`, the Potency [2] was 8.49 µM (active).
In the case of `CCC(Cc1c(I)cc(I)c(O)c1I)C(=O)O` (stereo not given), the Potency [1] is reported as “inactive” and the Potency [2] is reported as 10.7 µM (active).
With `C=CC[N+]1([C@H]2C[C@H]3[C@@H]4CC[C@H]5C[C@H](O)[C@@H](N6CCOCC6)C[C@]5(C)[C@H]4CC[C@]3(C)[C@H]2OC(C)=O)CCCC1` the Potency [4] was “inactive” and the Potency [5] was “inactive”.
In the case of `CN1c2c(nc(N)[nH]c2=O)NCC1CNc1ccc(C(=O)NC(CCC(=O)O)C(=O)O)cc1` (stereo not given), the Potency [1] is reported as “inactive” and the Potency [2] is reported as “inactive”.
For `CCC(O)c1ccccc1` (stereo not given), the Potency [1] was “inactive” and the Potency [2] was “inactive”.
With `COc1ccc2c(c1)N(C[C@H](C)CN(C)C)c1ccccc1S2` the outcome [6] was “inactive” and the outcome [7] was “inactive”.
For `CC(C)[C@@H](C)/C=C/[C@@H](C)[C@H]1CC[C@H]2/C(=C/C=C3\C[C@@H](O)CC[C@@H]3C)CCC[C@]12C`, the outcome [6] was “inactive” and the outcome [7] was “inactive”.
With `COC(=O)[C@@H](N)CS` the Potency [1] was “inactive” and the Potency [2] was 9.52 µM (active).
In the case of `COC(=O)CCC[N+](C)(C)C`, the Potency [1] is reported as “inactive” and the Potency [2] is reported as “inactive”.
In the case of `CCOC(=O)[C@@H](N)CS`, the Potency [2] is reported as 10.7 µM (active).
In the case of `FCOC(C(F)(F)F)C(F)(F)F`, the Potency [1] is reported as “inactive” and the Potency [2] is reported as “inactive”.
In the case of `CC(C)[C@@H]1CC[C@@H](C)C[C@H]1OC(=O)c1ccccc1O`, the Potency [1] is reported as “inactive” and the Potency [2] is reported as “inactive”.
With `COc1ccc(/C=C/C(=O)O)cc1` the outcome [6] was “inactive” and the outcome [7] was “inactive”.
With `C[C@H](NCCc1ccc(O)cc1)[C@H](O)c1ccc(O)cc1` the Potency [2] was “inactive”.
In the case of `COC(=O)C(CN)c1c[nH]c2ccc(OC)cc12` (stereo not given), the Potency [2] is reported as “inactive”.
In the case of `CCOC(=O)Oc1c(OC)cc(C(=O)O[C@@H]2C[C@@H]3CN4CCc5c([nH]c6cc(OC)ccc56)[C@H]4C[C@@H]3[C@H](C(=O)OC)[C@H]2OC)cc1OC`, the outcome [6] is reported as “inactive” and the outcome [7] is reported as “inactive”.
With `CCCC(=O)O` the Potency [1] was “inactive” and the Potency [2] was “inactive”.
For `CC[C@H](CC[C@@H](C)[C@H]1CC[C@H]2[C@@H]3CC=C4C[C@@H](O)CC[C@]4(C)[C@H]3CC[C@]12C)C(C)C`, the Potency [4] was “inactive” and the Potency [5] was “inactive”.
For `CC[C@H]1OC(=O)[C@H](C)[C@@H](O[C@H]2C[C@@](C)(OC)[C@@H](O)[C@H](C)O2)[C@H](C)[C@@H](O[C@@H]2O[C@H](C)C[C@H](N(C)C)[C@H]2O)[C@](C)(O)C[C@@H](C)CN(C)[C@H](C)[C@@H](O)[C@]1(C)O`, the Potency [1] was “inactive”, the Potency [2] was “inactive” and the Potency [4] was “inactive”. For the same compound, the Potency [5] was “inactive”.
In the case of `COc1cc(NCCCC(C)N)c2ncccc2c1` (stereo not given), the outcome [6] is reported as “inactive” and the outcome [7] is reported as “inactive”.
For `NC(=O)Oc1ccc(Cc2ccccc2)cc1`, the outcome [6] was “inactive” and the outcome [7] was “inactive”.
With `O=C(OC1C[C@@H]2CC3C[C@H](C1)N2CC3=O)c1c[nH]c2ccccc12` (stereo not given in full) the Potency [1] was 6.74 µM (active) and the Potency [2] was 16.9 µM (active).
In the case of `CC(C)Cc1ccc([C@@H](C)C(=O)NS(C)(=O)=O)cc1`, the Potency [4] is reported as “inactive” and the Potency [5] is reported as “inactive”.
In the case of `C=CC[C@@H]1/C=C(\C)C[C@H](C)C[C@H](OC)[C@H]2O[C@@](O)(C(=O)C(=O)N3CCCC[C@H]3C(=O)O[C@H](/C(C)=C/[C@@H]3CC[C@@H](O)[C@H](OC)C3)[C@H](C)[C@@H](O)CC1=O)[C@H](C)C[C@@H]2OC`, the outcome [7] is reported as “inactive”.
With `CCCCC(=O)O[C@H]1CC[C@H]2[C@@H]3CCc4cc(O)ccc4[C@H]3CC[C@]12C` the Potency [1] was “inactive”, the Potency [2] was 19 µM (active) and the outcome [6] was “inactive”. For the same compound, the outcome [7] was “inactive”.
With `COc1ccc([C@@H]2CC(=O)c3c(O)cc(O[C@@H]4O[C@H](CO[C@@H]5O[C@@H](C)[C@H](O)[C@@H](O)[C@H]5O)[C@@H](O)[C@H](O)[C@H]4O)cc3O2)cc1O` the Potency [4] was “inactive” and the Potency [5] was “inactive”.
For `CCC[C@@H]1C[C@@H](C(=O)N[C@@H]([C@H]2O[C@H](SC)[C@H](O)[C@@H](O)[C@H]2O)[C@H](C)Cl)N(C)C1`, the Potency [4] was “inactive” and the Potency [5] was “inactive”.
In the case of `CN[C@@H]1[C@@H](O)[C@@H](O[C@@H]2[C@@H](O)[C@H](O[C@H]3O[C@H](CN)[C@@H](O)[C@H](O)[C@H]3O)[C@@H](N)C[C@H]2NC(=O)C(O)CN)OC[C@]1(C)O` (stereo not given in full), the Potency [4] is reported as “inactive”.
In the case of `Cn1c(O)c(N=NC(N)=S)c2ccccc21`, the Potency [2] is reported as 9.52 µM (active).
With `C=CC(C)(O)CC/C=C(\C)CCC=C(C)C` (stereo not given) the outcome [7] was “inactive”.
For `CSc1nc2cc(Oc3cccc(Cl)c3Cl)c(Cl)cc2[nH]1`, the outcome [6] was “inactive” and the outcome [7] was “inactive”.
For `O=C(O)c1cc(N=Nc2ccc(O)c(C(=O)O)c2)ccc1O`, the Potency [2] was 10.7 µM (active) and the outcome [7] was “inactive”.
